# Reference: ChEMBL document CHEMBL1157539, “Thousands of chemical starting points for antimalarial lead identification” (Nature, 2010)
# System: HepG2
# Experiment: GSK_TCMDC: Percent inhibition of human HepG2 cell line. Test compounds present at 10uM.
# Assay type: functional
row,SMILES,Inhibition
1,CCN(CCO)CCc1cccc(Nc2nccc(-c3c(-c4ccc(NC(=O)C(C)(C)C)cc4)nn4ccccc34)n2)c1.Cl,62%
2,Cc1ccc(C(=O)Nc2ccc(Nc3ccnc4cc(-c5ccccn5)ccc34)cc2O)cc1.Cl,100%
3,Cc1cccc(-c2cc3cc(Nc4ccnc5cc(-c6nccs6)ccc45)ccc3[nH]2)c1.Cl,0%
4,COc1cccc(-c2ccc3c(-c4cccc(S(C)(=O)=O)c4)cnc(N)c3c2)c1,45%
5,Cc1cccc(CNc2nc(C)cc(N[C@@H](Cc3ccccc3)C(=O)NCc3cccc(F)c3)n2)c1.O=C(O)C(F)(F)F,39%
6,Cc1cc(NC(=O)c2cccs2)ccc1OC1CCN(Cc2ccc(C#N)cc2)C1.O=C(O)C(F)(F)F (configuration not stated),13%
7,C=C[C@]1(C)C[C@@H](OC(=O)CNC[C@@H](O)CN2C[C@H](c3ccnc4ccc(OC)nc34)OC2=O)[C@@]2(C)[C@@H]3C(=O)CC[C@@]3(CC[C@@H]2C)[C@@H](C)[C@@H]1O,0%
8,COc1cccc(Nc2nccc(NCC(O)c3cccc(C(F)(F)F)c3)n2)c1 (configuration not stated),6%
9,CCCCCCNC(=O)C1Cc2c([nH]c3cc(Cl)ccc23)C2(CCN(Cc3ccccc3)CC2)N1 (configuration not stated),21%
10,COc1c(C2CCN(CCCCNC(=O)c3ccc(-c4ccc(C(=O)C(F)(F)F)cc4)cc3)CC2)ccc2c1CCCC2,99%
11,N#Cc1cccc(CN2CCCN(Cc3cccc(C(=O)Nc4ccc(Cl)cc4)c3)CC2)c1.O=C(O)C(F)(F)F,46%
12,COc1ccc(-c2cnc3ccc(NCc4ccc(S(N)(=O)=O)cc4)nn23)cc1,19%
